# Tests used:
# Test in all cases: pooled miR-30 sensor sort-seq; sequence = guide strand
# Details in all cases: shRNA
# [1] = molecular target: TSPAN3
# [2] = molecular target: TSPYL2
# [3] = molecular target: TSPAN8
# [4] = molecular target: TSEN34
# [5] = molecular target: TSPY2
# [6] = molecular target: TTLL3
# [7] = molecular target: TXLNG
# [8] = molecular target: UMOD
# [9] = molecular target: ULK1
# [10] = molecular target: UNC5D
# [11] = molecular target: UNC5A
# Also: reference of the scale not given here.
sequence,measurement,setting,value
TAAGCAGGATCTCTACTCCTTC,sensor-assay potency score (higher = more potent),[1],-0.519
ATAGATGTCCTCATCTTGCTGG,sensor-assay potency score (higher = more potent),[2],0.469
TTTGAAAACAGCTCCTAGGATA,sensor-assay potency score (higher = more potent),[3],-0.99
TAGACTGGACACGCCAGTCCAG,sensor-assay potency score (higher = more potent),[4],-1.11
TTGCTGGCAGTCTCTCTGCAGC,sensor-assay potency score (higher = more potent),[1],-1.25
TAGACCAGGAAGTCACCTCCGA,sensor-assay potency score (higher = more potent),[4],0.0618
AACAACAGAAGCATGCAGCGAC,sensor-assay potency score (higher = more potent),[3],-0.179
TTAGATTTGAAAACAGCTCCTA,sensor-assay potency score (higher = more potent),[3],0.475
TAGGTCTTATACACTTTCTGAA,sensor-assay potency score (higher = more potent),[1],-0.69
TTCTGCTTCTTAGCAGCCTGGC,sensor-assay potency score (higher = more potent),[4],-0.77
TTATACACTTTCTGAATGCTGC,sensor-assay potency score (higher = more potent),[1],-0.18
TCTTTAGACTGGACACGCCAGT,sensor-assay potency score (higher = more potent),[4],-1.04
AATTCCACAACAATGCAGCTGT,sensor-assay potency score (higher = more potent),[1],0.00279
AATCTTCTCCAGGAGCTCCTGA,sensor-assay potency score (higher = more potent),[4],-1.01
TTGTTTTCCATTATAGCTTTGG,sensor-assay potency score (higher = more potent),[3],-0.474
TACACTTTCTGAATGCTGCGAT,sensor-assay potency score (higher = more potent),[1],1.02
ATGAACACGATGCTTCTCTTCT,sensor-assay potency score (higher = more potent),[5],-0.856
TATGTCTAGAAGATATCTGTGG,sensor-assay potency score (higher = more potent),[3],-0.374
TTCATTGTCACTGTCGCTGCTG,sensor-assay potency score (higher = more potent),[2],0.841
TTTCTTGTAGCTTCTTCACTAC,sensor-assay potency score (higher = more potent),[1],-0.264
TTGATAATCTCAGCAATCCTGT,sensor-assay potency score (higher = more potent),[2],-0.197
TGTCGCGGTAGAACCACACGGT,sensor-assay potency score (higher = more potent),[6],-0.291
TTCCTTACGTTTGAACACCTTA,sensor-assay potency score (higher = more potent),[7],-0.525
TTGTAGACGTAGTAGCCGCCGG,sensor-assay potency score (higher = more potent),[8],-1.04
ATCAAGAGAACATTCAACCAGG,sensor-assay potency score (higher = more potent),[9],-0.0767
TAACCAACCTCTAAGTAGCTGA,sensor-assay potency score (higher = more potent),[10],0.224
TTGAAGAAGATCTGCGTGGCGG,sensor-assay potency score (higher = more potent),[11],-0.341
TTGGTGAGCTGGAACTTGGGGC,sensor-assay potency score (higher = more potent),[11],-0.337
TTGAAGTCCTGTTTGCACTGGC,sensor-assay potency score (higher = more potent),[8],0.829
TTTCATTCCTCGTCAACACTGT,sensor-assay potency score (higher = more potent),[8],0.582
